Assay results: PubChem BioAssay (NCATS)
Records with an inconclusive call do not appear. Unmarked numbers belong to inactive results. The source made the active and inactive calls. Calls come from the whole dose curve; as a rule, active = well fitted inhibition curve with a large enough effect; inconclusive = small, poorly fitted or top-dose-only effect; inactive = no such curve, though single readings can be large or run the other way.

Molecular target: Glutaminase kidney isoform, mitochondrial (Homo sapiens) (UniProt O94925)
Sequence (O94925 whole entry, looked up, canonical isoform): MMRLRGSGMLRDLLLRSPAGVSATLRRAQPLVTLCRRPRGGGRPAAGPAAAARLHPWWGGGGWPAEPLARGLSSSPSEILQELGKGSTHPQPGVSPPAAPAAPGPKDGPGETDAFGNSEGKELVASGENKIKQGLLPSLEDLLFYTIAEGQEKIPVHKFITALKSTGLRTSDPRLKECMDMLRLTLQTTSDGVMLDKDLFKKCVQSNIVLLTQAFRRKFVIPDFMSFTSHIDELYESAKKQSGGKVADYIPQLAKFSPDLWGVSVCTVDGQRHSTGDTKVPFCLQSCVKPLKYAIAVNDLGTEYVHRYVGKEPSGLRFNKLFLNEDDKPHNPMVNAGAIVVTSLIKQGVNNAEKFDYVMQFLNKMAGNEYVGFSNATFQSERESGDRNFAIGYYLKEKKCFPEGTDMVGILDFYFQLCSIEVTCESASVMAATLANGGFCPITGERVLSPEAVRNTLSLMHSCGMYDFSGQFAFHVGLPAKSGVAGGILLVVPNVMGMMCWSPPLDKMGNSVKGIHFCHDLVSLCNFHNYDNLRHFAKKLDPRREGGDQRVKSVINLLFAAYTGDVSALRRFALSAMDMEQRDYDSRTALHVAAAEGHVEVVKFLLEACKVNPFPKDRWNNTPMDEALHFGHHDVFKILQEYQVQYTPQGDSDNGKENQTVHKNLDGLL
Test: qHTS for Inhibitors of Glutaminase (GLS): LOPAC Validation (AID 624146); note: nearly all actives have a fitted effect of over 60% in size;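 for activity change, negative = inhibition: glutamate product detected by oxidase and peroxidase coupled Amplex red fluorescence gain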
Settings: glutaminase enzyme activity inhibition; series mostly up to 46.1 µM; activity change, negative = inhibition: at the top concentration
How it was run: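 Glutamate formation by hKGA was monitored fluorometrically using coupled glutamate oxidase, HRP and Amplex Red. Substrate was added as 1 mM L-glutamine solution; incubation was 30 min at RT after an initial read.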
% is set by controls: 0 for no effect and ±100 for the full control effect; potency is the fitted concentration of half-maximal effect.

Row | Structure (SMILES) | activity change, negative = inhibition | Potency
1 | Cc1ccc(O)c(N=Nc2ccccc2)n1 | -12.3% | 
2 | CN1C2CCC1CC(OC(=O)C(O)c1ccccc1)C2 (configuration not stated) | 63.8% | 
3 | CC(=O)SCC[N+](C)(C)C | -20.9% | 
4 | COc1cc2nc(N3CCN(C(=O)OCc4ccccc4)C(C(=O)NC(C)(C)C)C3)nc(N)c2cc1OC (configuration not stated) | -7.86% | 
5 | CC1(C)CCC=[N+]1[O-] | 1.91% | 
6 | CO/S(=N\S(=O)(=O)c1ccc(Cl)cc1)c1ccc([N+](=O)[O-])cc1 (configuration not stated) | -13% | 
7 | O=P(O)(O)C(Cl)(Cl)P(=O)(O)O | 38.1% | 
8 | CCCCCCCCc1ccc(-c2ccc(C(=O)O)cc2)cc1 | 23.1% | 
9 | C#CCN1C(C)=C(C(=O)OC)C(c2cccc([N+](=O)[O-])c2)C(C(=O)OCC)=C1C (configuration not stated) | -31% | 
10 | COc1cc(C(O)CO)ccc1OS(=O)(=O)O (configuration not stated) | -10.1% | 
11 | CC(C)Cc1ccc([C@H](C)C(=O)O)cc1 | -11.4% | 
12 | Cc1nc2sccn2c(=O)c1CCN1CCC(=C(c2ccccc2)c2ccc(F)cc2)CC1 | 36% | 
13 | O=c1[nH]c2cc(Cl)c(Cl)cc2[nH]c1=O | 47.9% | 
14 | CC1CN(S(=O)(=O)c2cccc3cnccc23)CCN1 (configuration not stated) | -0.748% | 
15 | COc1ccc(NC(=O)/C=C/c2ccc(Cl)cc2)cc1 | -13.4% | 
16 | C[C@@H](NC(=O)/C(C#N)=C/c1ccc(O)c(O)c1)c1ccccc1 |  | 1000 nM (active)
17 | CCCN(CC1CC1)c1nc(C)nc(Nc2c(Cl)cc(Cl)cc2Cl)c1Cl | 3.03% | 
18 | Cc1cc(NC2CCCCC2)nc(-n2nc(C)cc2C)n1 | -8.08% | 
19 | NCCSSCCN | -11.6% | 

Row | Structure (SMILES) | activity change, negative = inhibition | Potency
20 | CC(C)(C=O)Cc1cc(C(C)(C)C)c(O)c(C(C)(C)C)c1 |  | 2510 nM (active)
21 | CCc1c(C(=O)NCCc2ccc(N3CCCCC3)cc2)[nH]c2ccc(Cl)cc12 | -20.7% | 
22 | NC(=S)c1ccc[n+]([C@@H]2O[C@@H](COP(=O)([O-])OP(=O)(O)OC[C@H]3O[C@@H](n4cnc5c(N)ncnc54)[C@H](OP(=O)(O)O)[C@@H]3O)C(O)C2O)c1 (some centres not stated) | 17% | 
23 | CCCn1c(=O)c2[nH]c(-c3ccc(OCC(=O)NCCN)cc3)nc2n(CCC)c1=O | -15.9% | 
24 | CN=c1nc(-c2ccccc2)n(-c2ccccc2)s1 | 111% | 
25 | CNC(=O)[C@H]1O[C@@H](n2cnc3c(NCc4ccc(N)cc4)ncnc32)[C@H](O)[C@@H]1O | -3.72% | 
26 | C=CC(C)=C[C@@]1(C)SC(=O)C(C)=C1O | -18.1% | 
27 | Clc1ccc(N2CCN(Cc3cc4ccccn4n3)CC2)cc1 | -4.96% | 
28 | N#C/C(=C\c1ccc(O)c(O)c1)C(=O)NCc1ccccc1 |  | 562 nM (active)
29 | OC[C@H]1O[C@@H](n2cnc3c(NC4CCCCC4)ncnc32)[C@H](O)[C@@H]1O | 1.8% | 
30 | O=C1NC(=O)/C(=C/c2ccc3nccnc3c2)S1 | -13.2% | 
31 | NCCCCC(=O)O | -1.57% | 
32 | COc1ccccc1N1CCN(CCN(C(=O)c2ccc(I)cc2)c2ccccn2)CC1 | -16.4% | 
33 | NCC1OC(O[C@H]2[C@H](O)[C@@H](OC3C(O)C(N)CC(N)C3OC3OC(CO)C(O)C(O)C3N)O[C@@H]2CO)C(N)C(O)C1O (some centres not stated) | 25.9% | 
34 | O=C(O)c1cc([N+](=O)[O-])ccc1NCCCc1ccccc1 | -25.3% | 
35 | Nc1ncnc2c1ncn2[C@@H]1O[C@H](COP(=O)(O)CP(=O)(O)OP(=O)(O)O)[C@@H](O)[C@H]1O | 1.78% | 
36 | NC(=O)C1=CN(C2OC(COP(=O)(O)OP(=O)(O)OC[C@H]3O[C@@H](n4cnc5c(N)ncnc54)[C@H](OP(=O)(O)O)[C@@H]3O)C(O)C2O)C=CC1 (some centres not stated) | -11.1% | 
37 | CCCCC#Cc1nc(NC)c2ncn([C@@H]3O[C@H](CO)[C@@H](O)[C@H]3O)c2n1 | -25.8% | 
